Screening data from PubChem BioAssay.
An excerpt weighted towards active compounds, which were near 1.2% of everything screened.
GoLoco inh red – qHTS Assay for Inhibitors of RGS12 GoLoco Motif Activity (Red Fluorophore); Gai1:RGS12 GoLoco peptide FP, rhodamine, 10 min; 230,000 tested, 0.44% active; AID 880, 2007; Potency, µM (series often up to 61.6 µM), inactives show at the top dose activity, negative = inhibition, most hits filed as inhibitors; active means well fitted inhibition curve with a large enough effect, not every such curve was filed as active; inactive means no such curve, though single readings can be large or run the other way; further: nearly all actives have a fitted effect of over 30% in size
VDR inh – Inhibitors of the vitamin D receptor (VDR): qHTS | Potency, µM, inactives show max response, negative = inhibition, actives largely listed as inhibitors | AID 504847, 2011 | VDR-SRC2-3 peptide fluorescence polarization, 2 h | 400,000 tested, 0.93% active | Vitamin D3 receptor (Homo sapiens), P11473
Target sequence (P11473 whole entry, looked up): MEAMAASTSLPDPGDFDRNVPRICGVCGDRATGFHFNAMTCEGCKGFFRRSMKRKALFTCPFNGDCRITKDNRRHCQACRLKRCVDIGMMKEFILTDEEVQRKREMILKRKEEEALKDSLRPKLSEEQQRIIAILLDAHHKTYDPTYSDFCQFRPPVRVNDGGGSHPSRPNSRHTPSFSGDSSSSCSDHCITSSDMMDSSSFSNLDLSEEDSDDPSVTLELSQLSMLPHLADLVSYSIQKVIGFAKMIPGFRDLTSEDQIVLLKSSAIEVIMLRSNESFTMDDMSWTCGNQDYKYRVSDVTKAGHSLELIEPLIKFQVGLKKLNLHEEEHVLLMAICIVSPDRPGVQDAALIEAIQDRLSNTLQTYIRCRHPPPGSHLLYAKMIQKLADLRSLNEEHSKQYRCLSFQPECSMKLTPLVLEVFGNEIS
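Reagent solutions, kept cold and dark, are dispensed first; compounds are then pinned in at 23 nl, plates briefly spun, and incubated 2 h at ambient temperature. Inhibition of VDR–SRC2-3 peptide binding is read by fluorescence polarization.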
TR SRC2 fluor cs – Total Fluorescence Counterscreen for Inhibitors of the Interaction of Thyroid Hormone Receptor and Steroid Receptor Coregulator 2; TRb/SRC2 Texas Red total fluorescence interference; Potency, µM (top dose mostly 106 µM), for the others: at the top dose fluorescence change, negative = quenching; 280,000 tested, 0.29% active; AID 1479, 2009; active means well fitted curve in either direction with a large enough effect; inconclusive means small, poorly fitted or top-dose-only effect
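Flags fluorescent or light-absorbing compounds by total fluorescence, S + 2P, at 555 nm excitation and 632 nm emission. Mixture: 20 nM Texas Red SRC2 peptide, 0.6 uM human TRb LBD, 1 uM T3, 5% DMSO; compound exposure 5 h at ambient temperature.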
TRb-SRC2 inh – qHTS for Inhibitors of the Interaction of Thyroid Hormone Receptor and Steroid Receptor Coregulator 2 | Thyroid hormone receptor beta (Homo sapiens), P10828 | TRbeta-SRC2 peptide binding, fluorescence polarization; receptor liganded with 1 µM T3 | Potency, µM (titrated, usually from 106 µM), for the others: at the highest dose activity change, negative = inhibition, hits mostly inhibitors | 280,000 tested, 0.065% active;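 further: plate controls were bound peptide for no effect and peptide without receptor for full effect; nearly all actives have a fitted effect of over 50% in size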
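Assay buffer: 20 mM Tris-HCl, 100 mM NaCl, 10% glycerol, 1 mM EDTA, 0.01% NP-40, 1 mM DTT, 1 uM T3, 5% DMSO; TRb LBD 0.6 uM, Texas Red SRC2 20 nM; FP after 5 hr.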
KAT2A inh – qHTS Assay for Inhibitors of GCN5L2; Potency, µM (highest dose often 58.9 µM), for the others: at the top dose activity change, negative = inhibition, usual class: inhibitors; 390,000 tested, 0.21% active; GCN5L2 HAT assay, ThioGlo1 CoA-SH fluorescence
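ThioGlo1-coupled HAT assay: 20nM GCN5L2, 70uM acetyl-CoA, 75uM H3(1-25) peptide, pH 7.5. Fluorescence read at 340/540nm at start and after 20 min at room temperature.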
Numbers without * were called inactive; ? = inconclusive; / = no result given; ! = not active in a repeat; [ ] = dose if it differs, or a comment. Unless noted, the call rests on the fitted dose curve; in most records, active means well fitted curve in the direction sought with a large enough effect; inconclusive means small, poorly fitted or top-dose-only effect, or another doubt; inactive means no such curve, though single readings can be large; an effect the other way counts as inactive or inconclusive. Unless noted, on the % scale 0 is the no-effect control and ±100 the full control effect; potency means the concentration at half of the fitted maximal effect.

SMILES	GoLoco inh red	VDR inh	TR SRC2 fluor cs	TRb-SRC2 inh	KAT2A inh
COc1ccc(N2C(=O)C(Cl)=C(N3CCOCC3)C2=O)cc1	/	28µM*	/	/	1%
CCC(C)Nc1ccc(NC(C)CC)cc1 (configuration not stated)	32µM*	?	?	-30%[201 µM]	-8%
CSC1=NC2C(N1)N(C)C(=O)N2C (configuration not stated)	16µM*	-2%	0%	-9%	-4%
O=S(=O)(O)c1ccc2c(c1)-c1nc-2nc2[nH]c(nc3nc(nc4[nH]c(n1)c1ccc(S(=O)(=O)O)cc41)-c1ccc(S(=O)(=O)O)cc1-3)c1ccc(S(=O)(=O)O)cc21	/	25µM*	2.2µM*[quencher]	?	0.63µM*
O=S(=O)(O)c1cc(O)c2c(O)c(N=Nc3cc(Cl)ccc3O)c(S(=O)(=O)O)cc2c1	/	?	/	/	-11%
CCCCC(CC)COC(=O)/C=C\C(=O)OCC(CC)CCCC (configuration not stated)	/	/	-6%[201 µM]	3%[201 µM]	/
CCOc1nc(C#N)nc(N2CCOCC2)n1	/	-24%	/	/	/
O=C1C=CC(O)(c2cc(=O)c3c(O)cc(O)cc3o2)C=C1	3%	32µM*	-2%	3%	-4%
O=C(CSc1nc(O)c(Cc2ccccc2)c(=O)[nH]1)Nc1ccccc1	8%	-2%	-1%	-8%	3%
C[n+]1ccc(/C=C/c2ccc(Br)cc2)cc1	20µM*	-7%	-1%	-1%	-21%
CCOC(=O)c1c(C)oc2ccc(NS(=O)(=O)c3ccc(C(=O)O)cc3)cc12	14%	-9%	-2%	0%	-1%
Cc1nnc(Nc2ccccc2)n(N)c1=O	3%	3%	-1%	5%	-5%
O=C(O)c1ccc(Nc2nc(-c3ccccc3)nc3ccccc23)cc1	/	79µM*	/	/	-7%
COc1ccc([C@@H]2CC(=O)c3c(O)cc(O[C@@H]4O[C@H](CO)[C@@H](O)[C@H](O)[C@H]4O[C@@H]4O[C@@H](C)[C@H](O)[C@@H](O)[C@H]4O)cc3O2)cc1	/	-13%	-17%	6%	-27%
COc1ccc(S(=O)(=O)N(C(=O)C(C)C)c2ccc3oc(=O)sc3c2)cc1	7%	79µM*	0%	-9%	-6%
COc1ccccc1C(=O)Nc1c(C(=O)c2ccccc2)oc2ccccc12	/	3%	0.056µM*[quencher]	-12%	-18%
CC(S)C(=O)NCC(=O)O (configuration not stated)	10µM*	1%	0%	1%	12%
O=c1c(-c2ccc(F)cc2)nc2cnc(N3CCNCC3)nc2n1Cc1ccc(F)cc1	4%	-6%	/	/	-19%
Cc1ccc(NC(=S)NNC(=S)Nc2cccc(C(F)(F)F)c2)cc1	6%	28µM*	-1%	-6%	?
Cc1cc(NS(=O)(=O)c2ccc(NC(=O)CSc3nc4sc(C)c(C)c4c(=O)[nH]3)cc2)no1	7%	-16%	-2%	-6%	14µM*
NC=O	2%	/	0%	-5%	/
COc1ccc(-c2nc3c(c4c2C[C@H](c2ccccc2)OC4)CN(S(=O)(=O)c2ccc(NC(C)=O)cc2)CC3)c(C)c1	8%[14.2 µM]	/	-6%[11.2 µM]	-1%[11.2 µM]	/
O=c1c(O)cccc2cc(O)c(O)c(O)c12	4µM*!	20µM*!	?	4%	?
COC(=O)C(=Cc1cc(Br)c(OC)c(Br)c1)C(=O)OC	-3%	8.9µM*	0%	-2%	/
NC(=O)CCC1NC(=O)C(Cc2ccccc2)NC(=O)C(Cc2ccc(O)cc2)NC(=O)CCSSCC(C(=O)N2CCCC2C(=O)NC(CCCN=C(N)N)C(=O)NCC(N)=O)NC(=O)C(CC(N)=O)NC1=O (configuration not stated)	/	-16%	/	/	-11%
SMILES	GoLoco inh red	VDR inh	TR SRC2 fluor cs	TRb-SRC2 inh	KAT2A inh
COc1cc2oc(-c3ccccc3)cc(=O)c2cc1OC	6%	/	-1%	-2%	/
O=[N+]([O-])c1cc(-c2ccc(C(=S)N3CCOCC3)o2)ccc1Cl	-1%	10µM*	0%	2%	?
O=c1[nH]c2ccccc2c(O)c1O	-8%	7.1µM*	1%	0%	-16%
COc1ccc(-n2cnc(=S)[nH]c2=S)cc1	/	28µM*	/	/	/
COc1ccc(N2CCN(C(c3ccccc3)c3nnnn3C(C)C)CC2)cc1 (configuration not stated)	/	-10%	/	/	/
COc1ccc(CCNC(=O)c2c[nH]n3c(=O)c(Cc4ccccc4Cl)c(C)nc23)cc1OC	/	7%	-3%	3%	28µM*
COc1cccc(CNC(=O)COC(=O)c2ccc(S(C)(=O)=O)c([N+](=O)[O-])c2)c1	/	-3%	/	/	/
Cc1ccc2nc(-c3ccc(N)cc3)sc2c1S(=O)(=O)O	-2%	/	-5%	8%	/
Cc1ccc(NC2SC(=O)N(Cc3cccc(C(=O)O)c3)C2=O)c(C)c1 (configuration not stated)	1%	91%	0%	-2%	-2%
CC(C)(C)OC=O	0%	/	0%	-5%	/
CC(C)N1C(=O)CC2(CC[N+](C)(CCOC(=O)C(c3ccccc3)c3ccccc3)CC2)C1=O (configuration not stated)	11µM*	-12%	-2%	-2%	?
CO[C@H]1C[C@@H]2CC[C@@H](C)[C@@](O)(O2)C(=O)C(=O)N2CCCC[C@H]2C(=O)O[C@H]([C@H](C)C[C@@H]2CC[C@@H](O)[C@H](OC)C2)CC(=O)[C@H](C)/C=C(/C)[C@@H](O)[C@@H](OC)C(=O)[C@H](C)C[C@H](C)C=C/C=C\C=C/1C	/	-24%	/	/	/
CC1(C)CC(=O)C=C(N2CCN(C3=CC(=O)CC(C)(C)C3)CC2)C1	14%	/	0%	-5%	-13%
Cc1cccc(NC(=O)Cn2c(=O)n(Cc3ccccc3)c(=O)c3sc4ccccc4c32)c1	/	-8%	25µM*[quencher]	-28%[53 µM]	-13%
O=C(O)c1cccc(CN2C(=O)SC(Nc3cccc4ccccc34)C2=O)c1 (configuration not stated)	7%	-16%	-1%	-16%	14µM*
S=c1ncc2[nH]c(=S)[nH]c2[nH]1	/	32µM*	/	/	/
